This excerpt belongs to a sample that is enriched for hits.
Pf apPOL inh = Pf-apPOL DNA polymerase inhibition; Recombinant Pf-apPOL, molecular beacon fluorescence, 1.5 h; inhibition, % at 10 µM; hit rate 0.25% among 210,000
mHTT CaM bind = disrupts binding of mutant huntingtin to calmodulin. AlphaScreen His-mHTT/GST-CaM binding, luminescence. inhibition, % at 15 µM. hit rate 3.6% among 190,000. AID 1671202
Each line names hits and unclear results; the compound was inactive in the other large screens; ! = a repeat was not active. Cut-off read from the data, not from the text of the source: active = inhibition above about 50%; inactive = the rest.

O=c1oc(C=Cc2ccco2)nc2ccccc12	none (no result: mHTT CaM bind)
Cc1cc(C(=O)Nc2ccc3c(c2)CN(C(=O)C(C)C)CC3)c(C)o1	none
CCC(=O)N1N=C(CC)CC1(O)c1ccc(Br)cc1 (stereo unspecified)	none
Cc1ccccc1-n1c(=O)n(CC(C)C)c(=O)c2c1ncn2Cc1ccc(F)cc1	mHTT CaM bind 75.1
CCc1ccc(NS(=O)(=O)c2cc(Cl)ccc2OC)cc1	none
Cc1cccc(CC(=O)N2CCc3nc4cc[nH]n4c(=O)c3C2)c1	none
COc1ccc(CCN2CC(C(=O)NCc3ccc(C)c(C)c3)CC2=O)cc1OC (stereo unspecified)	none
N#CCc1nn(-c2ccccc2)c(N)c1C#N	none
CCOc1ccc(-n2ccn3cc(-c4ccc(Cl)cc4)nc3c2=O)cc1	none
O=C(CSc1nnc(-c2ccco2)c(-c2ccco2)n1)Nc1nc2ccccc2s1	none
COc1cccc(CNC(=O)c2ccc(-c3cccnc3)cc2)c1	none
Cc1ccc(-c2csc(Nc3ccc(F)cc3)n2)cc1C	none
O=C1C2=C(Nc3[nH]c(=O)[nH]c(=O)c3C2c2ccc(Cl)cc2)c2ccccc21 (stereo unspecified)	mHTT CaM bind 67.0!
CCC(=O)NC(=Nc1nc(C)c2cc(C)c(C)cc2n1)NC(=O)CC	Pf apPOL inh 52
Cc1nc(C2CCCN(Cc3ccc(Br)o3)C2)n[nH]1 (stereo unspecified)	mHTT CaM bind 50
O=C(Nc1cnc(N2CCCCCC2)nc1)c1ccccc1Cl	none
O=C(NCc1c(F)cccc1F)c1coc(NC(=O)c2ccco2)n1	none
O=C(CSc1cn(Cc2ccc(Cl)cc2)c2ccccc12)N1CCOCC1	mHTT CaM bind 72.0
CCOc1ccc(CN2C(=O)c3ccccc3C2C(=O)NC2CCCCCCC2)cc1OC (stereo unspecified)	none
CC1CCN(C(=O)CSc2cn(Cc3ccc(F)cc3)c3ccccc23)CC1	mHTT CaM bind 83.0
COc1ccccc1NC(=O)CSc1nc(-c2ccccc2)cn1-c1ccccc1OC	none
COC(=O)c1ccc(=O)oc1	none (no result: Pf apPOL inh)
CCCCN(CCCC)S(=O)(=O)c1ccc(C(=O)Nc2nnc(C)o2)cc1	mHTT CaM bind 58
Cc1ccc(-n2cnc3cc(C(=O)NC4CCCC4)ccc32)c(C)c1	none
Clc1ccc(CN2CCc3nc(Nc4ccc5c(c4)OCCO5)ncc3C2)cc1	mHTT CaM bind 76.8
CSc1ccc(N2CC(c3nnc(NC(=O)c4ccco4)o3)CC2=O)cc1 (stereo unspecified)	mHTT CaM bind 65
CCN(C)C(=O)c1csc(-c2cccc(OC(C)C)c2)n1	none
O=C1OC(c2ccc(Cl)c([N+](=O)[O-])c2)=N/C1=C\c1ccccc1Cl	none
Brc1ccc(C2Oc3ccccc3C3CC(c4cccs4)=NN32)o1 (stereo unspecified)	mHTT CaM bind 100.0
O=C(NCCN1CCCCC1)C1CCN(c2nccnc2Sc2ccccc2)CC1	none
Cc1ccc(C)c(N2CCN(C(=O)c3ccc4c(c3)N(C)C(=O)C3CCCCN43)CC2)c1 (stereo unspecified)	mHTT CaM bind 93.6
Cc1nc(C)c(Cc2ccc(Cl)cc2)c(N2CCN(C(=O)C3CCC3)CC2)n1	mHTT CaM bind 93
O=C(c1ccc(Cl)c(Cl)c1)N1CCC(=O)N([C@H](COCc2ccc(Cl)cc2)Cc2ccccc2)CC1	mHTT CaM bind 100.0
CCN1C(=O)C(C)(C(=O)NCc2cccc(C)c2)Oc2cccnc21 (stereo unspecified)	none
O=C(NCCc1ccc(F)cc1)C1CC(=O)N(CCc2c[nH]c3ccc(Cl)cc23)C1 (stereo unspecified)	none
O=C(Nc1ccccc1[N+](=O)[O-])c1ccc(Cl)c(S(=O)(=O)NCc2ccco2)c1	Pf apPOL inh 54
Cc1ccc(S(=O)(=O)NCCC2CCN(C(=O)c3ccccc3)CC2)cc1C	none
COc1ccc(CC(=O)N2CCN(c3cccc(Cl)c3)CC2)cc1OC	mHTT CaM bind 55
CC(NC(=O)c1cccc(F)c1)c1nc(-c2cccc(Cl)c2)no1 (stereo unspecified)	none
COc1ccc(OC)c(C=C2SC(=S)N(C(C)C(=O)O)C2=O)c1 (stereo unspecified)	none
COc1ccc(CNS(=O)(=O)c2ccc3nc(-c4ccccc4)[nH]c3c2)cc1	none
COc1ccc(-c2nnc(SCc3cccc(C(F)(F)F)c3)o2)cc1OC	none
CCCCNC(=O)NC(=O)c1c(Cl)cc(Cl)nc1Cl	none
CCc1ccc(CN2C(=O)CCC2(C)C(=O)NC2CCCC(C)C2C)cc1 (stereo unspecified)	none
O=C(CN1C(=O)C2C3c4ccccc4C(c4ccccc43)C2C1=O)Nc1cccc(Cl)c1 (stereo unspecified)	mHTT CaM bind 100.3
COc1cc(C(=O)Nc2c3c(nn2-c2ccc(C)cc2C)CSC3)cc(OC)c1OC	none
Cc1cc(C2CCCN2Cc2cc(Br)ccc2O)no1 (stereo unspecified)	mHTT CaM bind 62.3
Cc1c(NC(=O)c2ccccc2I)cccc1-c1nc2ccccc2s1	none
CC(C)c1noc(-c2cccnc2N2CCCN(C(=O)c3cccc(F)c3)CC2)n1	none
Clc1ccc(Cn2ncc3c(N4CCCCCC4)ncnc32)c(Cl)c1	none
COc1cccc(CN2CCc3c(cc(C(=O)NCc4ccc(F)cc4)n3C)C2)c1	mHTT CaM bind 54
CCS(=O)(=O)N1CCN(Cc2cccc(F)c2)CC1	none
C[C@@H](c1ccccc1)N1C[C@H](COCc2ccccc2)Oc2cc(N3CC[C@H](O)C3)ccc2S1(=O)=O	none
COc1ccc(CCNC(=O)c2cccc(Oc3ncccn3)c2)cc1OC	none
COCCN=C1Nc2ccccc2NC12CCCN(C(=O)Cc1c(F)cccc1Cl)C2 (stereo unspecified)	none
COc1ccccc1C(=O)N1CCc2nc(C)ncc2C1	none
N#Cc1cnc2c(-c3cccc(Br)c3)cnn2c1N	none
COc1cc(C2C(C#N)=C(N)Oc3n[nH]c(-c4ccc(Cl)c(Cl)c4)c32)ccc1O (stereo unspecified)	mHTT CaM bind 99
COc1ccc(CC(=O)N2CCC(CCOc3ccncc3)CC2)cc1	none
COc1cccc(CN2CCc3nc(Nc4ccc(F)cc4)ncc3C2)c1OC	mHTT CaM bind 100
CCn1nccc1C(=O)N1CCCC(Nc2ncnc3c2CCC3)C1 (stereo unspecified)	none
COc1ccc(CNC(=O)c2cc3c(n2C)CCN(Cc2ccccc2)C3)cc1OC	none
CC(C)Cn1c(=O)c(-c2ccc(C(=O)NCCCN(C)C)cc2)nc2ccccc21	none
COc1ccc(OC)c(C2Sc3ccccc3NC3=C2C(=O)c2ccccc23)c1 (stereo unspecified)	mHTT CaM bind 71.0
O=C(Nc1ccc2ncnc(N3CCCCC3)c2c1)c1ccccc1F	mHTT CaM bind 55
CCOc1ccccc1C1C=C(c2ccc(I)cc2)Nc2ncnn21 (stereo unspecified)	none
CC1SC(C)C(=O)N(CC(=O)Nc2ccc(OC(F)(F)F)cc2)C1=O (stereo unspecified)	none
CCC(=O)N1CCCC(c2ccnc(-c3ccc(F)cc3)n2)C1 (stereo unspecified)	mHTT CaM bind 75.8
COc1ccc(CCNC(=O)c2cnn3c(C)c(Cc4cc(C)ccc4C)c(C)nc23)cc1OC	mHTT CaM bind 53
COc1ccc(OCCNC(=O)c2ccc(Br)cc2)cc1	none
Cc1cc(C2CCCN2Cc2cn[nH]c2-c2cccc(Br)c2)no1 (stereo unspecified)	none
CCN(CC)C(=O)CN(c1ccccc1)S(=O)(=O)c1cc(Br)ccc1OC	none
